Source: PubChem BioAssay AID1159580 (chemical genetic matrix, 2015)
In all, about 5,500 compounds went through this assay and about 2,000 (36%) were called active. Roughly 18% stayed inconclusive and do not appear here. Rule as the data show it: active = normalized growth mostly below about 0.91 (no sharp cut-off); inconclusive = no clear call, values can overlap the other calls; inactive = mostly above about 0.92. The list shows a part of the results.

Experiment: chemical genetic growth profiling, strain panel (AID 1159580);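 also: tested at 20 µM; growth read once vehicle control cultures reached saturation at 30 °C; 1 = growth at the plate median or of vehicle wells; lower values mean less growth of the strain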
Details: S. cerevisiae deletion strains, growth OD

Measured: normalized growth

O=c1c2ccccc2oc2ccccc12
inactive: locus YAL021C, strain ccr4, active compounds read low 0.938 | locus YAL026C, strain drs2, active compounds read low 0.912 | locus YAL030W, strain snc1, active compounds read low 0.948 | locus YBL061C, strain skt5, active compounds read low 0.922 | locus YBR023C, strain chs3, active compounds read low 0.916 | locus YBR171W, strain sec66, active compounds read low 0.897 | locus YCL069W, strain vba3, active compounds read low 0.961 | locus YCR088W, strain abp1, active compounds read low 0.964 | locus YDL005C, strain med2, active compounds read low 0.946 | locus YDL040C, strain nat1, active compounds read low 0.946 | locus YDR001C, strain nth1, active compounds read low 0.953 | locus YDR069C, strain doa4, active compounds read low 0.927 | locus YDR159W, strain sac3, active compounds read low 0.989 | locus YDR297W, strain sur2, active compounds read low 0.945 | locus YDR334W, strain swr1, active compounds read low 0.929 | locus YDR335W, strain msn5, active compounds read low 0.946 | locus YEL037C, strain rad23, active compounds read low 0.944 | locus YER015W, strain faa2, active compounds read low 0.954 | locus YER016W, strain bim1, active compounds read low 0.95 | locus YER111C, strain swi4, active compounds read low 0.937 | locus YFR010W, strain ubp6, active compounds read low 0.915 | locus YGL167C, strain pmr1, active compounds read low 0.931 | locus YGL173C, strain kem1, active compounds read low 0.907 | locus YGL227W, strain vid30, active compounds read low 0.95 | locus YHR027C, strain rpn1, active compounds read low 0.944 | locus YJL092W, strain hpr5, active compounds read low 0.945 | locus YJL115W, strain asf1, active compounds read low 0.953 | locus YJL129C, strain trk1, active compounds read low 0.976 | locus YJL154C, strain vps35, active compounds read low 0.964 | locus YJL187C, strain SWE1, active compounds read low 0.935 | locus YKR026C, strain gcn3, active compounds read low 0.949 | locus YKR091W, strain srl3, active compounds read low 0.956 | locus YLL026W, active compounds read low 0.951 | locus YLL041C, strain sdh2, active compounds read low 0.952 | locus YLR027C, strain aat2, active compounds read low 0.932 | locus YLR113W, strain HOG1, active compounds read low 0.941 | locus YLR258W, strain gsy2, active compounds read low 0.916 | locus YLR342W, strain FKS1, active compounds read low 0.963 | locus YLR357W, strain rsc2, active compounds read low 1.06 | locus YLR370C, strain arc18, active compounds read low 0.952 | locus YLR384C, strain iki3, active compounds read low 0.921 | locus YML120C, strain ndi1, active compounds read low 0.915 | locus YMR058W, strain fet3, active compounds read low 0.918 | locus YMR125W, strain sto1, active compounds read low 0.918 | locus YMR129W, active compounds read low 0.946 | locus YMR205C, strain PFK2, active compounds read low 0.913 | locus YMR231W, strain pep5, active compounds read low 0.947 | locus YNL183C, strain NPR1, active compounds read low 0.841 | locus YNL209W, strain ssb2, active compounds read low 0.93 | locus YNL322C, strain KRE1 (second series), active compounds read low 0.965 | locus YNR049C, strain mso1, active compounds read low 0.961 | locus YOR070C, strain gyp1, active compounds read low 0.934 | locus YOR080W, strain dia2, active compounds read low 0.966 | locus YOR106W, strain vam3, active compounds read low 0.88 | locus YOR265W, strain rbl2, active compounds read low 0.936 | locus YPL240C, strain hsp82, active compounds read low 0.969 | locus YPL256C, strain CLN2, active compounds read low 0.876
active: locus YBR009C, strain hhf1, active compounds read low 0.854 | locus YBR231C, strain swc5, active compounds read low 0.858 | locus YBR279W, strain paf1, active compounds read low 0.922 | locus YCL011C, strain gbp2, active compounds read low 0.907 | locus YCL016C, strain dcc1, active compounds read low 0.869 | locus YCL061C, strain MRC1, active compounds read low 0.917 | locus YDR137W, strain rgp1, active compounds read low 0.794 | locus YDR195W, strain ref2 1.33 [resistant] | locus YDR392W, strain spt3, active compounds read low 0.495 | locus YEL003W, strain gim4, active compounds read low 0.906 | locus YEL061C, strain CIN8 (second series), active compounds read low 0.879 | locus YER155C, strain BEM2 (second series), active compounds read low 0.386 | locus YGL240W, strain doc1, active compounds read low 0.84 | locus YGL253W, strain hxk2, active compounds read low 0.859 | locus YHR013C, strain ard1, active compounds read low 0.738 | locus YHR030C, strain SLT2, active compounds read low 0.813 | locus YHR079C, strain IRE1, active compounds read low 0.822 | locus YHR142W, strain chs7, active compounds read low 0.766 | locus YJL095W, strain BCK1 (second series), active compounds read low 0.853 | locus YJL095W, strain BCK1, active compounds read low 0.857 | locus YJL164C, strain tpk1, active compounds read low 0.891 | locus YJL166W, strain qcr8, active compounds read low 0.879 | locus YJR066W, strain TOR1, active compounds read low 0.8 | locus YKL160W, strain elf1, active compounds read low 0.879 | locus YLL001W, strain dnm1, active compounds read low 0.884 | locus YLR221C, strain rsa3, active compounds read low 0.87 | locus YLR262C, strain YPT6 (second series), active compounds read low 0.769 | locus YLR320W, strain mms22, active compounds read low 0.697 | locus YNL071W, strain lat1, active compounds read low 0.737 | locus YNL248C, strain rpa49, active compounds read low 0.511 | locus YOR001W, strain rrp6, active compounds read low 0.88 | locus YOR083W, strain WHI5, active compounds read low 0.814 | locus YOR231W, strain MKK1, active compounds read low 0.836 | locus YOR270C, strain vph1, active compounds read low 0.611 | locus YOR290C, strain snf2, active compounds read low 0.792 | locus YPL051W, strain arl3, active compounds read low 0.859 | locus YPL078C, strain atp4, active compounds read low 0.842 | locus YPL106C, strain sse1, active compounds read low 0.759
